The source of these data is PubChem BioAssay (NCATS).

Several values for one entry are separate records, joined by “and”; a condition that tells them apart may be missing. Equal entries are not always repeated. Results filed as inconclusive are left out. Activity calls are given as the source filed them. Unless noted, the call rests on the fitted dose curve; in most records, active means well fitted curve in the direction sought with a large enough effect; inconclusive means small, poorly fitted or top-dose-only effect, or another doubt; inactive means no such curve, though single readings can be large; an effect the other way counts as inactive or inconclusive.

Assay [1] addresses Calcium and integrin-binding protein 1 (Homo sapiens) (UniProt Q99828). The assay can be described thus: Primary qHTS for Identification of Calcium Integrin Binding Protein 1 (CIB1) Competitor (AID 1508620).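 Further: GST tagged CIB1 binding a fluorescein labelled alphaIIb integrin peptide tracer; top concentration of the series differs between compounds.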 In short, it runs like this: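 CIB1-GST (1 uM final) and compound incubated 15 min at room temperature before adding FITC-alphaIIb peptide tracer (100 nM final). Competition for binding read by fluorescence polarization (ex 480, em 540) after another 15 min at room temperature.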
(In general: Quantitative high-throughput screening tests each substance at several concentrations.)

Assay [2] concerns the target Cytochrome P450 2C9 (Homo sapiens) (UniProt P11712). Description: Cytochrome P450 family 2 subfamily C member 9 (CYP2C9) small molecule antagonists: luciferase biochemical (cell-free) qHTS assay (AID 1645842; active means well fitted curve in the direction sought with a large enough effect in the repeat runs; an effect the other way counts as inactive or inconclusive; further: nearly all actives have a fitted effect of over 55% in size; further: potency means the concentration at half of the fitted maximal effect). In short, it runs like this: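 P450-Glo CYP2C9 system: proluciferin substrate with enzyme in mix containing 0.4% BSA, 10 min at room temperature, then NADPH regeneration solution added and incubated 1 h at 37C. Detection reagent stopped reaction; luminescence read after 20 min as RLU.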

Assay [3] is described as follows: Primary qHTS for inhibitors of nuclear receptor binding SET domain protein 2 (NSD2) in an isogenic RCH-ACV NSD2 p.E1099K mutant (9B) (AID 1645876). Further: nearly all actives have a fitted effect of over 70% in size. Further: potency means the concentration at half of the fitted maximal effect.
Assay [4] concerns the target N-terminal Xaa-Pro-Lys N-methyltransferase 1 (Homo sapiens) (UniProt Q9BV86). The assay can be described thus: Confirmatory qHTS for Inhibitors of N-terminal methyltransferase 1 (NTMT1): MTaseGlo Assay (AID 1645874). Further: nearly all actives have a fitted effect of over 65% in size. Further: potency means the concentration at half of the fitted maximal effect. The essentials:
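Enzyme mix (125 nM NTMT1, 100 uM SAM) + compound, 15 min RT; + 1 uM SPKRIA, 30 min RT, dark; MTase-Glo reagent 30 min, detection solution 30 min; luminescence. % inhibition vs no-enzyme/DMSO controls, 4-parameter Hill fit.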

Sequence of N-terminal Xaa-Pro-Lys N-methyltransferase 1 (Homo sapiens) (Q9BV86 whole entry, looked up): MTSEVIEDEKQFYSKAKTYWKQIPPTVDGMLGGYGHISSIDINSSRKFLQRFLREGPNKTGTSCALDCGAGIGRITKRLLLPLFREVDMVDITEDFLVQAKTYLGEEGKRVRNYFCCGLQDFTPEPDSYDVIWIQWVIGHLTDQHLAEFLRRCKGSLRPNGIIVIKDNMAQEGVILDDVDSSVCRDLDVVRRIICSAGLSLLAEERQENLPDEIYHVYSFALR
Sequence of Cytochrome P450 2C9 (Homo sapiens) (P11712 whole entry, looked up): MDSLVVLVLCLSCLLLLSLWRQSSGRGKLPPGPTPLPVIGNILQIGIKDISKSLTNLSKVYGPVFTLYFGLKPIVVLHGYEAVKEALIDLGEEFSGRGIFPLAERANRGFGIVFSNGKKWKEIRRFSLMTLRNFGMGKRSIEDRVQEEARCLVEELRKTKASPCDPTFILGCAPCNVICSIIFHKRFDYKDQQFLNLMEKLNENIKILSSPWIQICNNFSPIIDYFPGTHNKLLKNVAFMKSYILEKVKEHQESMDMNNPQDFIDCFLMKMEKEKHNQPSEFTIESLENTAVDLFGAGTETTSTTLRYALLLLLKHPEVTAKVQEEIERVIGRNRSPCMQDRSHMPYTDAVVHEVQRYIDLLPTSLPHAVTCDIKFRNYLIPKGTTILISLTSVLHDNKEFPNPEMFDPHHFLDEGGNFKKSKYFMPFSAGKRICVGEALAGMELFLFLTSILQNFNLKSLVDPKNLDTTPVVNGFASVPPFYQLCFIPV
Sequence of Calcium and integrin-binding protein 1 (Homo sapiens) (Q99828 whole entry, looked up): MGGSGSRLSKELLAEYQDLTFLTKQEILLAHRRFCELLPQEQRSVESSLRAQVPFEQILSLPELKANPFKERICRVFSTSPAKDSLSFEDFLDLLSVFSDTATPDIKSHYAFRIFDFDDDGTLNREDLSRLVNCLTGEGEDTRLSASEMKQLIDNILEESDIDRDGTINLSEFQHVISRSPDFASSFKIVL

With `COc1ccc(Cl)c(Nc2nc3ccccc3nc2NS(=O)(=O)c2cccc(NC(=O)C(C)(C)N)c2)c1`, the Potency entry in assay [1] was “inactive”. Moreover, the Potency is 2.68 µM (active) in assay [2]; 3.65 µM (active) and 5.9 µM (active) in assay [3].

As for `CNS(=O)(=O)c1ccccc1Nc1nc(Nc2ccc(N3CCN(C)CC3)cc2OC)ncc1Cl`, the Potency result in assay [1] was “inactive”. Besides, the Potency in assay [2] is 3.38 µM (active); in assay [3], 578 nM (active).

As to `C[C@@H]([C@@H](O)c1ccc(O)cc1)N1CCC(O)(c2ccccc2)CC1`, the Potency entry in assay [1], in assay [2] and in assay [3] was “inactive” each time.

Turning to `COc1ccc(-c2ccc3c(N4CCOCC4)nc(N4CC(C)OC(C)C4)nc3n2)cc1CO` (configuration not stated), the Potency result in assay [1] was “inactive”. Moreover, the Potency in assay [2] was 6.74 µM (active); in assay [3], 205 nM (active).

With `Cc1cc(Nc2ccc(NC(=O)c3ccc(Nc4ccnc5ccccc45)cc3)cc2)nc(N)n1`, the Potency entry in assay [1] and in assay [2] was “inactive” in each case. In assay [3], the Potency is 1830 nM (active).

As to `COc1cc(N)c(Cl)cc1C(=O)NC[C@@H]1CCN2CCC[C@@H]12`, the Potency entry in assay [1] and in assay [3] was “inactive” each time. Moreover, the Potency in assay [2] was 9.52 µM (active).

For the compound `CC(C)(C)Nc1nc(Nc2ccc(C(N)=O)cc2)cc(N)c1C#N`, the Potency result in assay [1] was “inactive”. Besides, the Potency in assay [2] is 3.38 µM (active); in assay [3], 3650 nM (active).

As to `COc1ccc(C2=N[C@@H](c3ccc(Cl)cc3)[C@@H](c3ccc(Cl)cc3)N2C(=O)N2CCNC(=O)C2)c(OC(C)C)c1`, the Potency result in assay [1] and in assay [2] was “inactive” each time. Further, the Potency in assay [3] was 3650 nM (active).

For `COC(=O)N(C)c1c(N)nc(-c2nn(Cc3ccccc3F)c3ncccc23)nc1N`, the Potency result in assay [1] and in assay [3] was “inactive” throughout. Moreover, the Potency in assay [2] is 23.9 µM (active).

On to `COc1ccc2[nH]c3c(-c4cccc5ccccc45)nccc3c2c1`, for which the Potency entry in assay [1] was “inactive”. The Potency in assay [2] is 1.51 µM (active); in assay [3] it was 916 nM (active).

For the compound `CC(=O)NCC(=O)N1C2CCC1c1cc(Nc3ncc(C(F)(F)F)c(NC4CCC4)n3)ccc12` (configuration not stated), the Potency entry in assay [1] was “inactive”. The Potency is 9.52 µM (active) in assay [2] and 72.8 nM (active) in assay [3].

Take `CC/C=C\CC1C(=O)C=CC1(CCCCCCCC(=O)O)OC(C)=O` (configuration not stated): the Potency result in assay [1] and in assay [3] was “inactive” in each case.

As to `C=C1CC23CC1CCC2C12OC(=O)C(C)(CCC1O)C2C3C(=O)O` (configuration not stated), the Potency result in assay [1] and in assay [3] was “inactive” each time.

On to `CC(Oc1cc(-n2cnc3ccc(CN4CCN(C)CC4)cc32)sc1C(N)=O)c1ccccc1C(F)(F)F` (configuration not stated), for which the Potency entry in assay [1] is “inactive”. Moreover, the results for the Potency in assay [4] and in assay [3] were 21.4 µM (active) and 578 nM (active), respectively.

Regarding `CC(C)c1nnc(-c2ccc(-c3ccccc3)nc2)n1-c1cccc2nonc12`, the Potency entry in assay [1] and in assay [3] was “inactive” in each case. Besides, the Potency in assay [2] was 13.5 µM (active).

For the compound `C/C=C1\[C@H](OC2OC(COC3OC(CO)C(O)C(O)C3O)C(O)C(O)C2O)OC=C(C(=O)OC)[C@H]1CC(=O)OCCc1ccc(O)cc1` (some centres not stated), the Potency result in assay [1] and in assay [3] was “inactive” throughout.

In the case of `CCOCc1nc2c(N)nc3ccccc3c2n1CC(C)(C)O`, the Potency entry in assay [1], in assay [2] and in assay [3] was “inactive” throughout.

Consider `C=C1C[C@]23C[C@H]1[C@@H](O)C[C@H]2[C@@]12C=C[C@H](O)[C@@](C)(C(=O)O1)[C@H]2[C@@H]3C(=O)O`, for which the Potency entry in assay [1] and in assay [3] was “inactive” throughout.

In the case of `N#Cc1ccc(C(=O)N2CCC3(CC2)N=C(N)c2c(F)ccc(F)c2N3)cn1`, the Potency result in assay [1], in assay [2] and in assay [3] was “inactive” in each case.

For `Cc1c(C(=O)N2CCOc3ccc(-c4ccc(N)nc4)cc3C2)ccc(S(C)(=O)=O)c1F`, the Potency result in assay [1] and in assay [2] was “inactive” in each case. The Potency in assay [3] was 817 nM (active) and 1.32 µM (active).

As for `C=C1C(=O)O[C@@H]2/C=C(\C)C(=O)/C=C/[C@](C)(O)C[C@@H](OC(=O)C(C)C)[C@@H]12`, the Potency entry in assay [1] is “inactive”. The Potency in assay [3] was 401 nM (active).

On to `c1cn2cc(-c3ccc4cn[nH]c4c3)nc(Nc3ccc(N4CCOCC4)cc3)c2n1`, for which the Potency entry in assay [1] was “inactive”. Besides, the Potency was 0.601 µM (active) in assay [2] and 325 nM (active) in assay [3].

For `C/C=C/c1ccc2oc(-c3ccc(O)c(OC)c3)c(C)c2c1`, the Potency entry in assay [1] and in assay [4] was “inactive” throughout. Also, the Potency in assay [3] is 14500 nM (active).

On to `N#Cc1c(Oc2ccc(F)c(NC(=O)Cc3cccc(C(F)(F)F)c3)c2)ccc2nc(NC(=O)C3CC3)sc12`, for which the Potency result in assay [1] is “inactive”. The Potency is 0.338 µM (active) in assay [2] and 578 nM (active) in assay [3].

Regarding `CN(C)C1CCN(C(=O)c2ccc(NC(=O)Nc3ccc(-c4nc(N5CCOCC5)nc(N5CCOCC5)n4)cc3)cc2)CC1`, the Potency entry in assay [1] and in assay [2] was “inactive” throughout. The Potency in assay [3] was 41.7 nM (active).

Consider `CCO[C@@H]1OC(=O)C[C@@H]1NC(=O)[C@@H]1CCCN1C(=O)[C@@H](NC(=O)c1ccc(N)c(Cl)c1)C(C)(C)C`, for which the Potency entry in assay [1], in assay [2] and in assay [3] was “inactive” throughout.

Take `O=C1CCC=CC1(O)C(=O)OCc1ccccc1O[C@@H]1O[C@H](CO)[C@@H](O)[C@H](O)[C@H]1O` (some centres not stated): the Potency entry in assay [1] was “inactive”. For the same compound, in assay [3], the Potency is 12600 nM (active).

Take `CC(C)S(=O)(=O)NC[C@H](C)c1ccc(NC(=O)c2cc(F)cc(F)c2)cc1`: the Potency result in assay [1] and in assay [3] was “inactive” throughout. Further, in assay [2], the Potency was 7.56 µM (active).

Turning to `CC1CCC2(OC1)OC1CC3C4CCC5C[C@@H](O[C@@H]6O[C@H](CO[C@@H]7OC[C@@H](O)[C@H](O)[C@H]7O)[C@H](O)[C@H](O)[C@H]6O)CC[C@]5(C)C4CC[C@]3(C)C1C2C` (some centres not stated), the Potency entry in assay [1] and in assay [3] was “inactive” each time.

On to `NC(=O)c1cccc(-c2cc(OC(=O)NC3CCCCC3)ccc2O)c1`, for which the Potency entry in assay [1] and in assay [4] was “inactive” each time.

For the compound `C=C1C[C@]23C[C@H]1CC[C@H]2[C@@]12CC[C@H](O)[C@@](C)(C(=O)O1)[C@H]2[C@@H]3C(=O)O`, the Potency result in assay [1] and in assay [3] was “inactive” in each case.

`CN(C)C/C=C/C(=O)Nc1cccc(C(=O)Nc2ccc(Nc3nccc(-c4cccnc4)n3)cc2)c1`: the Potency entry in assay [1] and in assay [2] was “inactive” throughout. Also, in assay [3], the Potency is 649 nM (active).
